In general, AC50 refers to the midpoint of the concentration-response curve, whichever way the signal moves.

This passage reports outcome and AC50 results from PubChem BioAssay (EPA / NIEHS).

Where “and” joins values, the source holds several entries; their conditions need not be identical. Equal entries are not always repeated. Records with an inconclusive call do not appear. Where a structure was tested more than once in an assay, its records may differ in their call. Calls of active or inactive are those of the source. Rule for the calls: active = hit-call score of the fitted dose curve at least 0.9, where 1 is the maximum; inconclusive = response in the unintended direction; inactive = score below 0.9.

Assay [1] is described as follows: TOX21_p53_BLA_p2_viability: Viability Assessment in the Tox21 HCT-116 p53 Agonism Beta-lactamase Assay, Phase 2 (AID 2283591).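 Note: compound exposure lasted 16 h at 37 °C; actives lower the ATP signal meaning cytotoxicity.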 The method in brief:
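HCT116 p53-bla cells, 4000/well, dosed after 5 h plating (217-fold dilution of DMSO stocks) and incubated 16 h at 37C. Viability taken as cellular ATP by CellTiter-Glo luminescence after 30 min RT; signal loss marks cytotoxicity.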

The target in assay [2] is Cellular tumor antigen p53 (Homo sapiens) (UniProt P04637). Kind of assay: TOX21_p53_BLA_p2_ratio: Tox21 HCT-116 p53 Agonism Beta-lactamase Assay, Ratio, Phase 2 (AID 2283592). The method in brief: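 HCT116 cells carrying a p53-responsive beta-lactamase reporter were plated, incubated 5 h at 37C, then dosed with compounds in DMSO (217-fold dilution) for 16 h. CCF4-AM substrate was added for 2 h at room temperature; the 460/530 nm emission ratio gave gain-of-signal activity relative to DMSO.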
Sequence of Cellular tumor antigen p53 (Homo sapiens) (P04637 whole entry, looked up): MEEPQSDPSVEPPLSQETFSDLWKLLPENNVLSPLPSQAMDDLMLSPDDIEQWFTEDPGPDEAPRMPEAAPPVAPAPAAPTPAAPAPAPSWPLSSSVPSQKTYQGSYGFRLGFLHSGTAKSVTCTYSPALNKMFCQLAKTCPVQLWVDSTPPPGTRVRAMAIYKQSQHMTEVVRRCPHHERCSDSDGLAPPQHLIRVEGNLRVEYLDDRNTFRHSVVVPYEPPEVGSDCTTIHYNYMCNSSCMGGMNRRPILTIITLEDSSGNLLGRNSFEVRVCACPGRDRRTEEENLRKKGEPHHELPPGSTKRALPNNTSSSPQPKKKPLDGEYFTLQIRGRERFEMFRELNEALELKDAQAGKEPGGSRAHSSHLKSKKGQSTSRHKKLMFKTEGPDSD

The target is the same in assay [3]. Kind of assay: TOX21_p53_BLA_p3_ratio: Tox21 HCT-116 p53 Agonism Beta-lactamase Assay, Ratio, Phase 3 (AID 2283596). In short, it runs like this: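 HCT116 p53-bla cells (4000/well) given compound in DMSO (217-fold dilution) after 5 h, incubated 16 h at 37C. CCF4-AM substrate 2 h at room temperature; 460/530 nm emission ratio, gain fitted against DMSO.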
The target is the same in assay [4]. Kind of assay: TOX21_p53_BLA_p4_ratio: Tox21 HCT-116 p53 Agonism Beta-lactamase Assay, Ratio, Phase 4 (AID 2283601). In short, it runs like this: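 HCT-116 p53 beta-lactamase reporter cells (4000/well) preincubated 5 h, then compound (217-fold dilution of DMSO stock) for 16 h at 37C. CCF4-AM substrate added 2 h at room temperature; 460/530 nm emission ratio fitted upward versus DMSO.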

Assay [5] is described as follows: ATG_XTT_Cytotoxicity: Cytotoxicity Assessment in the Attagene TRANS-FACTORIAL HepG2 Assay (AID 2283584). In short, it runs like this: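 HepG2 human liver cells, transiently transfected with multiple GAL4-UAS reporter units, were dosed and read at 24 h by XTT as cell number. Loss of signal was fitted relative to DMSO negative control baseline.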
Assay [6] can be described thus: TOX21_p53_BLA_p4_viability: Viability Assessment in the Tox21 HCT-116 p53 Agonism Beta-lactamase Assay, Phase 4 (AID 2283597).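 Note: hits lower the luminescence signal meaning cytotoxicity.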 The method in brief: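 HCT116 p53-bla cells (4000/well) rested 5 h at 37C, then received compounds in DMSO (217-fold dilution) for 16 h at 37C, 5% CO2. CellTiter-Glo was added after the CCF4-AM read, and luminescence was read after 30 min at room temperature.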

Assay [7] in a line: TOX21_p53_BLA_p5_viability: Viability Assessment in the Tox21 HCT-116 p53 Agonism Beta-lactamase Assay, Phase 5 (AID 2283600). The method in brief: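 Cells were plated at 4000/well, rested 5 h at 37C, then given compounds in DMSO (217-fold dilution) for 16 h at 37C, 5% CO2. Following the CCF4-AM beta-lactamase read, CellTiter-Glo was added and luminescence was read after 30 min at room temperature.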

The nature of assay [8]: TOX21_p53_BLA_p3_viability: Viability Assessment in the Tox21 HCT-116 p53 Agonism Beta-lactamase Assay, Phase 3 (AID 2283593).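 Note: cells exposed to compound for 16 h before reading.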 The method in brief:
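HCT116 cells, 4000/well, dosed 5 h after plating by pin transfer (217-fold dilution from DMSO stock) and incubated 16 h at 37C, 5% CO2. Viability read as ATP luminescence with CellTiter-Glo after 30 min at room temperature.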

Assay [9] concerns the target Cellular tumor antigen p53 (Homo sapiens) (UniProt P04637). Kind of assay: TOX21_p53_BLA_p5_ratio: Tox21 HCT-116 p53 Agonism Beta-lactamase Assay, Ratio, Phase 5 (AID 2283599). The method in brief:
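HCT-116 p53-bla cells (4000/well) plated 5 h, dosed with compound (217-fold DMSO dilution) for 16 h at 37 C; CCF4-AM substrate 2 h at room temperature. Activity is the 460/530 nm emission ratio (405 nm excitation), fitted in gain-of-signal direction versus DMSO.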

Take `O=NN1CCCCCC1`: the call in assay [1], in [2], in assay [3] and in assay [4] was inactive.
With `CCN(N=O)C(N)=O`, the compound was classed as inactive in assay [5], in [3], in assay [6], in assay [7] and in [4].
For the compound `[F][Sn]([c]1ccccc1)([c]1ccccc1)[c]1ccccc1`, the concentration at half-maximal activity (AC50) in assay [1] is 1.6 µM (active); in [2] it was 10.1 µM (active); in assay [8] it was 13.3 µM (active); in assay [3] it was 13.5 µM (active); in assay [6] it was 3.96 µM (active); in assay [9], 18.3 µM (active). Besides, the AC50 was 13.2 µM (active) in assay [7] and 12 µM (active) in assay [4].
Turning to `C#CCOC(=O)/C=C(C)/C=C/CC(C)CCCC(C)C` (stereo unspecified), the compound was classed as inactive in assay [5], in assay [8] and in assay [6].
`Cc1c([N+](=O)[O-])c(C)c([N+](=O)[O-])c(C(C)(C)C)c1[N+](=O)[O-]`: the outcome in assay [5], in assay [9], in assay [7] and in assay [4] was inactive. Further, the AC50 in assay [6] was 42.5 µM (active).
Regarding `CC(C)(c1ccccc1)c1cc(-n2nc3ccccc3n2)c(O)c(C(C)(C)c2ccccc2)c1`, the compound was called inactive in [1], in assay [2], in [6], in assay [9] and in assay [4].
Turning to `CC(C)CP(=S)(S)CC(C)C`, the call in assay [5], in assay [3], in [7] and in assay [4] was inactive.
On to `O=[N+]([O-])c1c2ccccc2cc2ccccc12`, for which the result in assay [1], in assay [2], in assay [8], in assay [3], in assay [6] and in assay [9] was inactive. In addition, the outcome in assay [7] and in assay [4] was inactive.
Turning to `CN(C)c1ccc(N=O)cc1`, the outcome in [5], in [3] and in assay [4] was inactive. Moreover, the AC50 in assay [8] is 88.2 µM (active) and 80.8 µM (active); in assay [6], 70.4 µM (active) and 69.5 µM (active); in assay [9] it was 83.8 µM (active) and 86.6 µM (active); in assay [7], 74.2 µM (active) and 79.4 µM (active); in assay [4] it was 86.9 µM (active).
For the compound `CCC[N+](CCC)(CCC)CCC`, the outcome in assay [1], in [2], in assay [8], in assay [3] and in [9] was inactive.
On to `CCN(CCO)CCO`, for which the result in [5], in [7] and in assay [4] was inactive.
As for `Nc1nc(=S)[nH][nH]1`, the call in [1], in assay [2], in assay [9] and in assay [7] was inactive.
For the compound `O=NN1CCCCCCC1`, the compound was classed as inactive in [1], in assay [2], in [3], in [6], in assay [9] and in [7]. Further, in [4], the result was inactive.
Regarding `CCCSP(=S)(OCC)Oc1ccc(SC)cc1` (stereo unspecified), the compound was classed as inactive in assay [5], in assay [6], in [9] and in assay [4].
For `C[C@H]1C(=O)O[C@@H]2CCN3CC=C(COC(=O)[C@](C)(O)[C@]1(C)O)[C@H]23`, the compound was classed as inactive in assay [5], in assay [8], in [3], in assay [9], in assay [7] and in [4].
For the compound `O=C=Nc1ccc(Cl)cc1`, the result in assay [1], in [2], in assay [8], in [3], in [6] and in assay [9] was inactive. Also, the outcome in assay [7] and in assay [4] was inactive.
As for `Cc1cc(Cl)ccc1OCCCC(=O)O`, the call in [5], in assay [8], in assay [3], in [6], in [9] and in assay [7] was inactive. The outcome in assay [4] was inactive.
Turning to `CC(C)(C1CCC(O)CC1)C1CCC(O)CC1` (stereo unspecified), the compound was classed as inactive in assay [5], in [6] and in assay [9].
As to `c1ccc2c(c1)Oc1ccccc1O2`, the compound was called inactive in assay [1], in assay [2], in assay [8], in assay [3], in assay [6] and in [9]. The compound was called inactive in [7]. In [3], the half-maximal activity concentration (AC50) is 86.4 µM (active).
Turning to `Oc1ccc(Cc2ccc(O)cc2)cc1`, the outcome in assay [5], in assay [2], in assay [3] and in [7] was inactive.
As for `CCOP(=O)(OCC)OC(=CCl)c1ccc(Cl)cc1Cl`, the compound was called inactive in [1], in [8], in [3], in assay [6], in assay [9] and in assay [7]. The result in assay [4] was inactive.
With `CC(C=O)Cc1ccc2c(c1)OCO2` (stereo unspecified), the outcome in assay [1], in assay [2], in assay [8], in assay [3], in assay [6] and in [9] was inactive. For the same compound, the compound was classed as inactive in assay [7] and in assay [4].
As for `CCC[CH2][Sn]([Cl])([Cl])[CH2]CCC`, the AC50 is 2.47 µM (active) and 1.79 µM (active) in [8]; 19.6 µM (active) and 20.1 µM (active) in [3]; 2.06 µM (active) and 3.45 µM (active) in assay [6]; 15 µM (active) and 20.4 µM (active) in assay [9]; 2.75 µM (active) and 2.86 µM (active) in assay [7]; 3.21 µM (active) and 13.9 µM (active) in [4].
As to `Nc1nc(N)nc(Cl)n1`, the compound was classed as inactive in [7] and in assay [4].
As for `CC(=Cc1ccccc1)[N+](=O)[O-]`, the compound was called inactive in assay [1], in [8], in [9], in assay [7] and in assay [4].
In the case of `CC(C)=CC1C(C(=O)OCc2cccc(Oc3ccccc3)c2)C1(C)C` (stereo unspecified), the call in [1], in assay [8], in assay [3], in [6], in assay [7] and in assay [4] was inactive.
Turning to `C=C(C)[C@@H]1CC=C(C=O)CC1`, the result in assay [2], in [8], in assay [3], in [9] and in [4] was inactive.
As for `C=C(C)C(=O)OCC(CC)CCCC` (stereo unspecified), the result in assay [2], in assay [8], in [3], in assay [6], in assay [9] and in assay [7] was inactive. Besides, the result in assay [4] was inactive.
In the case of `O=[N+]([O-])c1cccc2ccccc12`, the outcome in assay [2], in assay [8], in assay [3], in [6], in [9] and in [4] was inactive.
For `CC(C)[N+](=O)[O-]`, the result in assay [3], in [6], in assay [9], in assay [7] and in [4] was inactive.
For the compound `Cc1cccc(N=Nc2ccc(N(C)C)cc2)c1`, the outcome in [2], in assay [8], in assay [3], in assay [6], in [9] and in [4] was inactive.
In the case of `N#Cc1ccc(Cl)cc1`, the result in assay [6], in assay [9], in assay [7] and in assay [4] was inactive.
